For test [1], the target named is human Peroxisome Proliferator-activated Receptor alpha (PPARa), PPARA (gene 5465) (UniProt Q07869). As to the kind of experiment: ATG_PPARa_TRANS: Attagene TRANS-FACTORIAL HepG2 Assay for human Peroxisome Proliferator-activated Receptor alpha (PPARa) (AID 2283001).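 For AC50: potency for gain of reporter signal over DMSO so agonist or activator.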 The essentials:
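Transient HepG2 transfection, GAL4-UAS reporters, NR-Gal4 chimeras; 24 h compound exposure. Readout: reporter transcripts by RT-PCR, 6-FAM primer extension, HpaI digest, capillary electrophoresis. Positive direction vs DMSO baseline.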

Read-out in test [2]: Intercellular Adhesion Molecule 1 (ICAM1), ICAM1 (gene 3383)
As to the kind of experiment: BSK_3C_ICAM1: BioMAP Diversity Plus: 3C Assay for Intercellular Adhesion Molecule 1 (ICAM1) Biomarker Activity (AID 2283003; active = hit-call score of the fitted dose curve at least 0.9, where 1 is the maximum; inactive = score below 0.9). The settings on record: primary human endothelial cells (HUVEC); actives raise or lower the signal. The essentials: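 Using DMSO as baseline, bidirectional curve fitting was applied to ICAM-1 ELISA signals from HUVEC in the 3C system, measured 24 h after compound addition.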

The nature of test [3]: BSK_3C_Proliferation: Cell Proliferation Assessment in the BioMAP Diversity Plus: 3C Assay (AID 2283006; active = hit-call score of the fitted dose curve at least 0.9, where 1 is the maximum; inactive = score below 0.9;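 for AC50: potency may reflect either rise or fall in cell number versus DMSO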). The settings on record: primary human endothelial cells (HUVEC). The essentials:
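Measured here: sulforhodamine B (0.1%) staining of TCA-fixed sub-confluent umbilical vein endothelial cultures 48 h post-dosing, absorbance 560 nm. DMSO served as negative control and baseline; both signal gain and loss were modelled.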

The target in test [4] is Peroxisome proliferator-activated receptor gamma (Homo sapiens) (UniProt P37231). As to the kind of experiment: ATG_PPARg_TRANS: Attagene TRANS-FACTORIAL HepG2 Assay for human Peroxisome Proliferator-activated Receptor-gamma (PPARg) (AID 2283007). The essentials: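 After 24 h of chemical exposure, transfected HepG2 cells carrying PPARγ-Gal4 chimera reporter constructs are lysed for RNA. Reporter transcripts are measured by RT-PCR and capillary electrophoresis with fluorescent labelling, and gain of signal is fitted versus DMSO.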

Test [5] has as its target Nuclear receptor subfamily 1 group I member 2 (Homo sapiens) (UniProt O75469). As to the kind of experiment: ATG_PXR_TRANS: Attagene TRANS-FACTORIAL HepG2 Assay for human Pregnane X Receptor (PXR) (AID 2283008). The gist of the method:
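Transactivation by exogenous PXR–GAL4 fusion measured as reporter transcript induction after 24 h compound treatment of transfected human HepG2 cells. Read-out via RT-PCR and capillary electrophoresis of labelled fragments, fitted upward relative to DMSO.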

In test [6] the target is Retinoic acid receptor RXR-alpha (Homo sapiens) (UniProt P19793). As to the kind of experiment: ATG_RXRa_TRANS: Attagene TRANS-FACTORIAL HepG2 Assay for human Retinoid X Receptor alpha (RXRa) (AID 2283012). The essentials: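 Chimeric NR-GAL4 trans-activation in HepG2, 24 h treatment; reporter transcripts quantified by fluorescence on capillary electrophoresis, analysed for upward change from DMSO.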

In test [7] the target is human Retinoid X Receptor beta (RXRb), RXRB (gene 6257) (UniProt P28702). As to the kind of experiment: ATG_RXRb_TRANS: Attagene TRANS-FACTORIAL HepG2 Assay for human Retinoid X Receptor beta (RXRb) (AID 2283013). The gist of the method: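 After a 24 h incubation with test chemical, transfected HepG2 cells carrying NR-Gal4 fusions and GAL4-UAS reporter transcription units yield RNA whose reporter cDNA is FAM-labelled, HpaI-cut and sized by capillary electrophoresis; increases over DMSO are scored.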

Test [8] deals with human Thyroid Receptor alpha (THRa1), THRA (gene 7067) (UniProt P10827). As to the kind of experiment: ATG_THRa1_TRANS: Attagene TRANS-FACTORIAL HepG2 Assay for human Thyroid Receptor alpha (THRa1) (AID 2283014). The essentials:
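Reporter transcript induction, read by capillary electrophoresis of 6-FAM-labelled RT-PCR products, reflects activity of a transfected THRa1-Gal4 fusion in HepG2 liver cells. Cells were dosed for 24 h; activity was fitted in the positive direction against DMSO.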

Read-out in test [9]: E-selectin (Homo sapiens) (UniProt P16581)
As to the kind of experiment: BSK_3C_Eselectin: BioMAP Diversity Plus: 3C Assay for Eselectin Biomarker Activity (AID 2283015; active = hit-call score of the fitted dose curve at least 0.9, where 1 is the maximum; inactive = score below 0.9;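 for outcome: cell surface E-selectin protein quantified by ELISA 24 h after dosing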). The conditions noted are these: primary human endothelial cells (HUVEC); actives raise or lower the signal. The gist of the method: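 ELISA read-out of E-selectin on endothelial monolayers after 24 h chemical treatment. Human umbilical vein primary cells served as the system, with DMSO defining baseline activity for bidirectional fitting.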

Read-out in test [10]: Interleukin-1 alpha (IL1a), IL1A (gene 3552)
As to the kind of experiment: BSK_BE3C_IL1a: BioMAP Diversity Plus: BE3C Assay for Interleukin-1 alpha (IL1a) Biomarker Activity (AID 2283016; active = hit-call score of the fitted dose curve at least 0.9, where 1 is the maximum; inactive = score below 0.9). The conditions noted are these: primary human bronchial epithelial cells; actives raise or lower the signal. The gist of the method: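 Measured in human lung primary bronchial epithelial cells: IL-1a by ELISA at 24 h after dosing, with bidirectional fitting against DMSO.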

Read-out in test [11]: Monocyte Chemoattractant Protein-1 (MCP1), CCL2 (gene 6347)
As to the kind of experiment: BSK_3C_MCP1: BioMAP Diversity Plus: 3C Assay for Monocyte Chemoattractant Protein-1 (MCP1) Biomarker Activity (AID 2283017; active = hit-call score of the fitted dose curve at least 0.9, where 1 is the maximum; inactive = score below 0.9). The settings on record: primary human endothelial cells (HUVEC); actives raise or lower the signal. The essentials: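 ELISA read-out of MCP-1 from human umbilical vein endothelial cell cultures harvested 24 h post-dosing. Gain or loss of signal was fitted relative to DMSO.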

Read-out in test [12]: Monocyte Chemoattractant Protein-1 (MCP1), CCL2 (gene 6347)
As to the kind of experiment: BSK_4H_MCP1: BioMAP Diversity Plus: 4H Assay for Monocyte Chemoattractant Protein-1 (MCP1) Biomarker Activity (AID 2283018; active = hit-call score of the fitted dose curve at least 0.9, where 1 is the maximum; inactive = score below 0.9). The settings on record: primary human endothelial cells (HUVEC); actives raise or lower the signal. The essentials: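 Primary human umbilical vein endothelium is exposed to chemical for 24 h before MCP-1 is assayed by ELISA. Concentration-response fitted bidirectionally relative to DMSO.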

Read-out in test [13]: Human Leukocyte Antigen - DR isotype (HLADR), HLA-DRA (gene 3122)
As to the kind of experiment: BSK_3C_HLADR: BioMAP Diversity Plus: 3C Assay for Human Leukocyte Antigen - DR isotype (HLADR) Biomarker Activity (AID 2283019; active = hit-call score of the fitted dose curve at least 0.9, where 1 is the maximum; inactive = score below 0.9;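 for outcome: ELISA of cell-surface HLA-DR on HUVEC 24 h after dosing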). The conditions noted are these: primary human endothelial cells (HUVEC); actives raise or lower the signal. The gist of the method:
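ELISA readout of surface HLA-DR on human umbilical vein endothelium, taken 24 h after chemical treatment. Gain- and loss-of-signal were both fitted relative to DMSO.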

Read-out in test [14]: Interleukin-8 (IL8), CXCL8 (gene 3576)
As to the kind of experiment: BSK_3C_IL8: BioMAP Diversity Plus: 3C Assay for Interleukin-8 (IL8) Biomarker Activity (AID 2283020; active = hit-call score of the fitted dose curve at least 0.9, where 1 is the maximum; inactive = score below 0.9). The settings on record: primary human endothelial cells (HUVEC); actives raise or lower the signal. The gist of the method: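 Using DMSO-treated wells as the baseline, bidirectional curve fitting was applied to ELISA-measured IL-8 from human umbilical vein endothelial cultures sampled 24 h after compound addition.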

Test [15] has as its target human Vitamin D Receptor (VDR), VDR (gene 7421) (UniProt P11473). As to the kind of experiment: ATG_VDR_TRANS: Attagene TRANS-FACTORIAL HepG2 Assay for human Vitamin D Receptor (VDR) (AID 2283022). The gist of the method: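 Steps: transfect HepG2 with GAL4-UAS-driven reporter constructs; dose compounds 24 h; isolate RNA, reverse-transcribe, PCR-amplify with 6-FAM-labelled primer extension and HpaI digestion; quantify fragments by capillary electrophoresis relative to DMSO.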

The target in test [16] is human Peroxisome Proliferator-activated Receptor delta (PPARd), PPARD (gene 5467) (UniProt Q03181). As to the kind of experiment: ATG_PPARd_TRANS: Attagene TRANS-FACTORIAL HepG2 Assay for human Peroxisome Proliferator-activated Receptor delta (PPARd) (AID 2283002). The gist of the method: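 Fluorescence from capillary electrophoresis of labelled RT-PCR reporter fragments gives the signal; DMSO sets baseline. Cells: HepG2 transiently carrying GAL4-UAS reporter units plus chimeric nuclear receptor-Gal4 proteins, exposed to chemicals for 24 h.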

Test [17] addresses human Retinoic Acid Receptor beta (RARb), RARB (gene 5915) (UniProt P10826). As to the kind of experiment: ATG_RARb_TRANS: Attagene TRANS-FACTORIAL HepG2 Assay for human Retinoic Acid Receptor beta (AID 2283004). The gist of the method: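 Transient transfection of HepG2 with multiple reporter units → chemical dosing, 24 h → total RNA isolation → RT with oligo(dT) → reporter-specific PCR, 6-FAM primer extension, HpaI digest → capillary electrophoresis. Positive direction vs DMSO control.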

For test [18], the target named is Retinoic acid receptor alpha (Homo sapiens) (UniProt P10276). As to the kind of experiment: ATG_RARa_TRANS: Attagene TRANS-FACTORIAL HepG2 Assay for human Retinoic Acid Receptor alpha (RARa) (AID 2283005). The essentials: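 HepG2 transiently transfected with multiplex GAL4-UAS reporter units including a human RARa–GAL4 chimera; 24 h compound exposure. Reporter mRNA quantified by RT-PCR, 6-FAM labeling and capillary electrophoresis; gain of signal versus DMSO.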

Test [19] deals with human RAR-related Orphan Receptor beta (RORb), RORB (gene 6096) (UniProt Q92753). As to the kind of experiment: ATG_RORb_TRANS: Attagene TRANS-FACTORIAL HepG2 Assay for human RAR-related Orphan Receptor beta (RORb) (AID 2283010). The gist of the method: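 Multiplexed transcription-factor reporter assay: HepG2 cells transiently carrying NR-Gal4/GAL4-UAS constructs, 24 h treatment, mRNA quantified by RT-PCR plus capillary electrophoresis fluorescence; activity scored as induction over DMSO.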

Results filed as inconclusive are left out. A structure can be active in one record and inactive in another. Active and inactive are the calls of the source. Rule for the calls, unless noted: active = hit-call score of the fitted dose curve at least 0.9, where 1 is the maximum; inconclusive = response in the unintended direction; inactive = score below 0.9.

Sequence of Nuclear receptor subfamily 1 group I member 2 (Homo sapiens) (O75469 whole entry, looked up, the tested form may be a part): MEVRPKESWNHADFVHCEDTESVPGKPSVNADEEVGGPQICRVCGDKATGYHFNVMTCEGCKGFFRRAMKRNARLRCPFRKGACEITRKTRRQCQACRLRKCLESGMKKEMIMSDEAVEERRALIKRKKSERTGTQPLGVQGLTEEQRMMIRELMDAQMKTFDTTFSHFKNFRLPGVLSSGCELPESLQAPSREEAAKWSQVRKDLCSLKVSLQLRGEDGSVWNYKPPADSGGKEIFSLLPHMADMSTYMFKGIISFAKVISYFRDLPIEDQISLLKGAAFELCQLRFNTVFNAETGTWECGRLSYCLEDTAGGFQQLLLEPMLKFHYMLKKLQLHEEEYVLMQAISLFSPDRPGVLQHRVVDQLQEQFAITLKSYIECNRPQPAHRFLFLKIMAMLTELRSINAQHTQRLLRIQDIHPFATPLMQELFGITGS
Sequence of human Vitamin D Receptor (VDR), VDR (gene 7421) (P11473 whole entry, looked up, the tested form may be a part): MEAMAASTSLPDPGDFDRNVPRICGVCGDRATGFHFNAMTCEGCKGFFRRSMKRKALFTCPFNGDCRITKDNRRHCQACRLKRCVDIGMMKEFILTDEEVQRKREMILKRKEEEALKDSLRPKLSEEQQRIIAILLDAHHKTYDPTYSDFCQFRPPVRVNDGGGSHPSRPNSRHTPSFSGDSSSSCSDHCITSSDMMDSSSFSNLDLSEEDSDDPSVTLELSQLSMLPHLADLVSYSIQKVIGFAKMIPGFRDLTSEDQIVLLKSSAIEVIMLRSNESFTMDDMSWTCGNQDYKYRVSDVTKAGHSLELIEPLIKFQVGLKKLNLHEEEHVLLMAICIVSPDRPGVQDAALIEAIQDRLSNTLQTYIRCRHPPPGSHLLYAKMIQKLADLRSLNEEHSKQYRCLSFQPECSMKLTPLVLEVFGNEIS
Sequence of human Peroxisome Proliferator-activated Receptor delta (PPARd), PPARD (gene 5467) (Q03181 whole entry, looked up, the tested form may be a part): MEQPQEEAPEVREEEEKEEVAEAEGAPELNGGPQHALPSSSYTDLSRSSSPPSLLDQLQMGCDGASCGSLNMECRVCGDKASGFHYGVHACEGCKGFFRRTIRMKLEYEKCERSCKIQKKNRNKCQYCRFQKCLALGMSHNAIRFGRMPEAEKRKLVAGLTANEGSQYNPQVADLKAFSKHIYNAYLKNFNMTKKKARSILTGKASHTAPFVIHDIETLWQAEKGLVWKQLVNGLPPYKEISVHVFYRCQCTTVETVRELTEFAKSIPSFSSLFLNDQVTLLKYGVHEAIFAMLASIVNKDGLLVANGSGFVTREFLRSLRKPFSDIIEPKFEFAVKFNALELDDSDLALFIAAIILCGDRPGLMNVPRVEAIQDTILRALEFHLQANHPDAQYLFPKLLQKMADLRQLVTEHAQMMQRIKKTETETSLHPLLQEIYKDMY
Sequence of Peroxisome proliferator-activated receptor gamma (Homo sapiens) (P37231 whole entry, looked up, the tested form may be a part): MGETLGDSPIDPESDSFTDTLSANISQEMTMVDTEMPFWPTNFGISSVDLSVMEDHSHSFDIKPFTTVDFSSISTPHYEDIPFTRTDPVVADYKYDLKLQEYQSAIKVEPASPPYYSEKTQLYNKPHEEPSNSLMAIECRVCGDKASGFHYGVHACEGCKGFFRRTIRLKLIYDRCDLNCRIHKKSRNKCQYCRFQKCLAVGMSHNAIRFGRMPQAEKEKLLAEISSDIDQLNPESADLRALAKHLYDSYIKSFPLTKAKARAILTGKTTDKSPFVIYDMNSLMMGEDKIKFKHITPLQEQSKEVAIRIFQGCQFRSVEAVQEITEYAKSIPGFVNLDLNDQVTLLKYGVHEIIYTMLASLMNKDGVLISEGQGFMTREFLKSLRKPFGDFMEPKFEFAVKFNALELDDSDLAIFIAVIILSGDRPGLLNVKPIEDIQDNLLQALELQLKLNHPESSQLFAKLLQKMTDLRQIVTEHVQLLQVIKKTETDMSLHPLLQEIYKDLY
Sequence of E-selectin (Homo sapiens) (P16581 whole entry, looked up): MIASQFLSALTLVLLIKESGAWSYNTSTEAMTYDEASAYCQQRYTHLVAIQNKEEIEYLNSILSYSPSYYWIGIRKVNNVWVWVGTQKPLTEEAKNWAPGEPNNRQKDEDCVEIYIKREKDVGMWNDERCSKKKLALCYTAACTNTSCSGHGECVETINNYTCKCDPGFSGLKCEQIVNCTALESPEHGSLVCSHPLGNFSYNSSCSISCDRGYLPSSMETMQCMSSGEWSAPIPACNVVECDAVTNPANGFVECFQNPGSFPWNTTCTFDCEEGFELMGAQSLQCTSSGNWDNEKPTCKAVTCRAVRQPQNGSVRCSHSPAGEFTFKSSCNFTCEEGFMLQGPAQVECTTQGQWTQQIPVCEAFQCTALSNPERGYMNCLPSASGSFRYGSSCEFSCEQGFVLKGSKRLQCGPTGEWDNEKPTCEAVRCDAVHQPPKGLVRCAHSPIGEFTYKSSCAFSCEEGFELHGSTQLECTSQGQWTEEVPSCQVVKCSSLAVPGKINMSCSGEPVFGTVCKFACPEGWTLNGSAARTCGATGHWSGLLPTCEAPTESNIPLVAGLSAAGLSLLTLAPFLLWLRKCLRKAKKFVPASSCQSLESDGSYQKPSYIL
Sequence of Retinoic acid receptor RXR-alpha (Homo sapiens) (P19793 whole entry, looked up, the tested form may be a part): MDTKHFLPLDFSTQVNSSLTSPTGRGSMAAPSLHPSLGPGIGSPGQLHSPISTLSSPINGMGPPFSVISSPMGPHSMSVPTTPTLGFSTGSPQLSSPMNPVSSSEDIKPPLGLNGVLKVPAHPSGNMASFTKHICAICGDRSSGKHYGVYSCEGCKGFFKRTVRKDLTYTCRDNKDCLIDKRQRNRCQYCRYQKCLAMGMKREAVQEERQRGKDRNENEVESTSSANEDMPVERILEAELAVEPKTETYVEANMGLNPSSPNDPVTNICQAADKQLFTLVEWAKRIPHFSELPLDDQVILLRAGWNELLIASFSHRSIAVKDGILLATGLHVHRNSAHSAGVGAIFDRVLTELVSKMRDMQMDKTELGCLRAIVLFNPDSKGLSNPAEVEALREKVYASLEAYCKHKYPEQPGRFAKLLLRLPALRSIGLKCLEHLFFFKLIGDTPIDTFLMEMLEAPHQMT
Sequence of human Peroxisome Proliferator-activated Receptor alpha (PPARa), PPARA (gene 5465) (Q07869 whole entry, looked up, the tested form may be a part): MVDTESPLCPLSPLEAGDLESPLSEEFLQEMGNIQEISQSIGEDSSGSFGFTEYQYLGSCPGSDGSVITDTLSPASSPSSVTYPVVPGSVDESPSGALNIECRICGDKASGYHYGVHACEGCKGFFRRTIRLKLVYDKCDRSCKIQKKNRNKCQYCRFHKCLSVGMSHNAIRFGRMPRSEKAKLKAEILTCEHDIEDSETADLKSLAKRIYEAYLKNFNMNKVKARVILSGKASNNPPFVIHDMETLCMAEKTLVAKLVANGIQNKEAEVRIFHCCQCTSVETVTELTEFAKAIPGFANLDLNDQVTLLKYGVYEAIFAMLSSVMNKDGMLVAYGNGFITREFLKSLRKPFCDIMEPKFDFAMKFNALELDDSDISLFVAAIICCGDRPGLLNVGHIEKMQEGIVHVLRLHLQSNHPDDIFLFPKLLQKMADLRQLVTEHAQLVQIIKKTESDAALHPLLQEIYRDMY
Sequence of human Retinoid X Receptor beta (RXRb), RXRB (gene 6257) (P28702 whole entry, looked up, the tested form may be a part): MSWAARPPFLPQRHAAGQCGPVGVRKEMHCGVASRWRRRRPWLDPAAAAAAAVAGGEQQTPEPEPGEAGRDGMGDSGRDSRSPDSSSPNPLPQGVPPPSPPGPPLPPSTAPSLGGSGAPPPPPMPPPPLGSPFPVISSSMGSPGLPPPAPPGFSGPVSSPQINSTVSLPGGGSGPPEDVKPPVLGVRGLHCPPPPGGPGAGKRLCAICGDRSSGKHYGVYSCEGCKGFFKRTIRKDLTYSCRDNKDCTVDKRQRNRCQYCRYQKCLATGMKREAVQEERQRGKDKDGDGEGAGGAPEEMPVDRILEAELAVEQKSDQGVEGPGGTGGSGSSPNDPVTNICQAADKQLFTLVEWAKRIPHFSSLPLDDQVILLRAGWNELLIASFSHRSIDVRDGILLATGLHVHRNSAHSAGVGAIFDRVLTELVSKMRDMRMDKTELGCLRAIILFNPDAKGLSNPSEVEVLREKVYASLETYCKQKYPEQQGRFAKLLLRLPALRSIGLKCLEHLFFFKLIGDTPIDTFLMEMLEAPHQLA
Sequence of Retinoic acid receptor alpha (Homo sapiens) (P10276 whole entry, looked up, the tested form may be a part): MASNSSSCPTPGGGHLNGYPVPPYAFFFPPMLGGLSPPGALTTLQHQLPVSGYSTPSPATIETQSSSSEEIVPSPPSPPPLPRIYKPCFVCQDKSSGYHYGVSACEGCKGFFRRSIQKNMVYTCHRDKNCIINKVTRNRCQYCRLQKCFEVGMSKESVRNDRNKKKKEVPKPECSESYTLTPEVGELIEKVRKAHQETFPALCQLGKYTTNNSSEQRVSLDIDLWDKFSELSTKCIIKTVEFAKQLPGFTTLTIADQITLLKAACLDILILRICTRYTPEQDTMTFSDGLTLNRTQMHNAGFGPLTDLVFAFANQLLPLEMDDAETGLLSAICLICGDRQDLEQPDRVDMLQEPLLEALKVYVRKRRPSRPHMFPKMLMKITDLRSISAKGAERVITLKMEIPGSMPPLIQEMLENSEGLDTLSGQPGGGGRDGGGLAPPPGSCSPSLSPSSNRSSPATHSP
Sequence of human Thyroid Receptor alpha (THRa1), THRA (gene 7067) (P10827 whole entry, looked up, the tested form may be a part): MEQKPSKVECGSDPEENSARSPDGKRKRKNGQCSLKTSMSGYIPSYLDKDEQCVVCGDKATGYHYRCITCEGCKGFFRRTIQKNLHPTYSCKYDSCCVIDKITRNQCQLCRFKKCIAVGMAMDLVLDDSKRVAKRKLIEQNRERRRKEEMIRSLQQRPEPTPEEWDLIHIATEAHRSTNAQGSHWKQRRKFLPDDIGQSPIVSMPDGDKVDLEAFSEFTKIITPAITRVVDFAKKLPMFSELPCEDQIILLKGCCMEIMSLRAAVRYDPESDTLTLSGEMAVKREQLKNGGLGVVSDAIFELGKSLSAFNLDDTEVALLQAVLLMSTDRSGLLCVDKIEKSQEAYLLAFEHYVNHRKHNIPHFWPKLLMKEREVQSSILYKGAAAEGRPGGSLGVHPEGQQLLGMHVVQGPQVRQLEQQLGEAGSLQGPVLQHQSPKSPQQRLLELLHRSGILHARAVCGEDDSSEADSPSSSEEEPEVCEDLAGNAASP

Usually AC50 stands for the concentration at which the activity in the assay is half-maximal. With `CCCCCCCCCCCO`, the AC50 in [1] was 100 µM (active); in test [2], 36.8 µM (active); in test [3], 34.2 µM (active); in [4], 62.9 µM (active); in test [6] it was 179 µM (active); in test [7], 47.8 µM (active). Also, the AC50 is 32 µM (active) in [9], 31 µM (active) in [13], 28.6 µM (active) in [14] and 159 µM (active) in test [15]. In addition, the molecule was called inactive in test [5], in [8], in test [10], in test [11] and in test [12].
As for `O=C(O)Cc1cc(I)c(Oc2ccc(O)c(I)c2)c(I)c1`, the molecule was called inactive in test [1], in test [16], in test [2], in test [17], in [5] and in test [6]. Also, the result in [9], in [11], in test [12], in [13], in test [14] and in test [15] was inactive. The half-maximal activity concentration (AC50) in test [3] is 9.41 µM (active); in [5] it was 19.4 µM (active); in [10], 25.5 µM (active).
Consider `Cc1cccc2ccccc12`, for which the result in [1], in test [2], in test [18], in [3], in test [4] and in test [5] was inactive. For the same molecule, the molecule was classed as inactive in test [19], in test [6], in [7], in [8], in test [9] and in [10]. In addition, the result in test [11], in test [12], in test [13] and in test [15] was inactive.
On to `COc1ccc2cc(S(=O)(=O)N[C@H](CC(=O)N[C@H](Cc3ccc(CN4[C@H](C)CCC[C@@H]4C)cc3)C(=O)N(C)C(C)C)c3ccc4c(c3)OCO4)ccc2c1`, for which the result in [1], in test [2], in test [4], in test [5], in [6] and in test [9] was inactive. Moreover, the outcome in test [10] and in [15] was inactive. In addition, the AC50 in test [3] was 22 µM (active); in [11], 12.5 µM (active); in test [12] it was 8.16 µM (active); in test [13], 24.3 µM (active).
